Laboratory results: PubChem BioAssay AID686979 (National Center for Advancing Translational Sciences (NCATS), 2013)
The whole screen tested about 420,000 compounds, of which about 50,000 (12%) were called active. Where a call stands in place of a potency, no number is given. Inconclusive results (about 26%) are left out. Only a selection was taken, and actives are over-represented in it overall. A number with no mark means an inactive call. Calls come from the whole dose curve; as a rule, active = well fitted inhibition curve with a large enough effect; inconclusive = small, poorly fitted or top-dose-only effect; inactive = flat fitted curve, though single readings scatter.

Experiment: qHTS for Inhibitors of human tyrosyl-DNA phosphodiesterase 1 (TDP1): qHTS in cells in presence of CPT; note: nearly all actives have a fitted effect of over 55% in size
Conditions: chicken DT40 Tdp1-/-;hTDP1 cells + 20 nM CPT, ATP luminescence, 48 h; series mostly up to 46.2 µM
In short: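 Chicken DT40 Tdp1-/- cells stably complemented with human TDP1 were seeded at 400 cells/well in medium containing 20 nM camptothecin, exposed to pin-transferred compounds, and grown at 37 °C for at least 48 hr. Viability was read as ATP luminescence.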
Potency is the fitted concentration of half-maximal effect.

Row | SMILES | Potency | activity change, negative = growth inhibition
1 | Cc1ccc(-c2csc(NC(=O)c3cnccn3)n2)cc1C | inactive | –
2 | O=C(OCC(=O)N1CCOCC1)c1ccc(N2CCOCC2)c([N+](=O)[O-])c1 | inactive | –
3 | COCCNC(=S)Nc1cc(S(=O)(=O)N2CCOCC2)ccc1N1CCCCC1 | 20.6 µM (active) | –
4 | CCOC(=O)C1(CCOc2ccccc2)CCN(Cc2cc(OC)cc(OC)c2)CC1 | 25.9 µM (active) | –
5 | CCOC(=O)c1cnc2nc(SCc3ccccc3Cl)[nH]n2c1=O | inactive | –
6 | COC(=O)C1=C[C@@H](C(=O)OC)[C@@H]2C3=C(C(=O)[C@]2(C)NC(=O)c2ccccc2)[C@H](C)n2c(=O)n(C)c(=O)n2[C@@H]3C1 | inactive | –
7 | COC(=O)c1sccc1NC(=S)Nc1ccc(C)cc1 | inactive | –
8 | CC1(C)CN(CCc2ccccc2)C(=O)[C@H]1CC(=O)Nc1ccc(Br)cc1 | inactive | –
9 | O=C(NC(c1ccccc1)c1ccccc1)N1CCN(CCO)CC1 | inactive | –
10 | Cc1ccc(CN(CC(=O)NC2CCCCC2)C(=O)c2csnn2)cc1 | inactive | –
11 | O=C(Nc1nnc(S(=O)(=O)N2CCOCC2)s1)c1cccc(Br)c1 | inactive | –
12 | COc1ccc(C(=O)NCCNc2ccc([N+](=O)[O-])cn2)cc1 | inactive | –
13 | COc1cc2nc(C#Cc3nc4cc(OC)c(OC)cc4[nH]3)[nH]c2cc1OC | inactive | –
14 | COc1ccc(OCc2n[nH]c(=S)n2N)cc1 | 18.4 µM (active) | –
15 | Cc1oc2c(F)c(F)c(F)c(F)c2c1S(=O)(=O)Nc1cccc(C(F)(F)F)c1 | 11.6 µM (active) | –
16 | CC(C)NC(=S)Nc1cccc2cnccc12 | inactive | –

Row | SMILES | Potency | activity change, negative = growth inhibition
17 | Cc1cnc(C(=O)N2CCOc3ccc(CN4CCCC(C(=O)c5cccnc5)C4)cc3C2)[nH]1 (stereo unspecified) | – | -10% [at 9.04 µM]
18 | Cc1ccc(Sc2cc(C(=O)c3ccccc3C(=O)O)ccc2[N+](=O)[O-])cc1 | inactive | –
19 | COc1cccc(C(=O)NCC(=O)OCc2cc(=O)n3ccsc3n2)c1 | inactive | –
20 | CC1(C)Cc2c(sc(NC(=O)C(=O)N3CCOCC3)c2C#N)CO1 | 20.6 µM (active) | –
21 | O=Cc1c(NCCc2cccc(F)c2)c2ccccc2[nH]c1=O | inactive | –
22 | CCOC(=O)c1nc(C)n(-c2ccc(Cl)cc2Cl)n1 | inactive | –
23 | CCCCNC(=O)CCn1c(=O)c2ccccc2n(Cc2cc(C)ccc2C)c1=O | inactive | –
24 | CC(=O)c1ccc(NC(=O)C(C)NCc2ccc(Cl)cc2)cc1 (stereo unspecified) | inactive | –
25 | NS(=O)(=O)c1ccc(NC(=O)COC(=O)c2c3c(nc4ccccc24)/C(=C\c2ccc4c(c2)OCO4)CCC3)cc1 | 18.4 µM (active) | –
26 | Cc1cc(NC(=O)c2ccccc2C)no1 | inactive | –
27 | Cc1cccc(C(=O)NCC(=O)OCC(=O)N(C)CC(=O)Nc2ccccc2Cl)c1 | inactive | –
28 | COc1cc(=O)n2c(c1C(=O)NCc1ccco1)CCN(Cc1ccccc1)CC2 | – | 13.5% [at 9.04 µM]
29 | CC(Oc1ccc(F)cc1)C(=O)Nc1cc(S(=O)(=O)N2CCOCC2)ccc1N1CCN(C)CC1 (stereo unspecified) | inactive | –
30 | CCN(CC)CCCNC(=O)CCc1ccccc1 | inactive | –
31 | CCOc1ccc(-c2nnn(CC(=O)N3CCN(c4ccc(F)cc4)CC3)n2)cc1OCC | inactive | –
